# According to article PMC4336329 (PLoS ONE, 2015):
# The campaign covered roughly 310,000 compounds. About 14,000 (4.5%) showed an effect of 50% or more. The effect is printed as a negative number. This is one part of a sample in which strong results are shown more often than they occur.
# Molecular target: human ether-à-go-go-related gene (hERG) potassium channel (human, UniProt Q12809)
# Experiment: primary screen, population patch clamp on CHO cells stably expressing hERG; higher = less effect of the substance
# 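Note: peak tail current of the secondary pulse compared with the same well before compound.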
# Chain of human ether-à-go-go-related gene (hERG) potassium channel (Q12809 whole entry, looked up): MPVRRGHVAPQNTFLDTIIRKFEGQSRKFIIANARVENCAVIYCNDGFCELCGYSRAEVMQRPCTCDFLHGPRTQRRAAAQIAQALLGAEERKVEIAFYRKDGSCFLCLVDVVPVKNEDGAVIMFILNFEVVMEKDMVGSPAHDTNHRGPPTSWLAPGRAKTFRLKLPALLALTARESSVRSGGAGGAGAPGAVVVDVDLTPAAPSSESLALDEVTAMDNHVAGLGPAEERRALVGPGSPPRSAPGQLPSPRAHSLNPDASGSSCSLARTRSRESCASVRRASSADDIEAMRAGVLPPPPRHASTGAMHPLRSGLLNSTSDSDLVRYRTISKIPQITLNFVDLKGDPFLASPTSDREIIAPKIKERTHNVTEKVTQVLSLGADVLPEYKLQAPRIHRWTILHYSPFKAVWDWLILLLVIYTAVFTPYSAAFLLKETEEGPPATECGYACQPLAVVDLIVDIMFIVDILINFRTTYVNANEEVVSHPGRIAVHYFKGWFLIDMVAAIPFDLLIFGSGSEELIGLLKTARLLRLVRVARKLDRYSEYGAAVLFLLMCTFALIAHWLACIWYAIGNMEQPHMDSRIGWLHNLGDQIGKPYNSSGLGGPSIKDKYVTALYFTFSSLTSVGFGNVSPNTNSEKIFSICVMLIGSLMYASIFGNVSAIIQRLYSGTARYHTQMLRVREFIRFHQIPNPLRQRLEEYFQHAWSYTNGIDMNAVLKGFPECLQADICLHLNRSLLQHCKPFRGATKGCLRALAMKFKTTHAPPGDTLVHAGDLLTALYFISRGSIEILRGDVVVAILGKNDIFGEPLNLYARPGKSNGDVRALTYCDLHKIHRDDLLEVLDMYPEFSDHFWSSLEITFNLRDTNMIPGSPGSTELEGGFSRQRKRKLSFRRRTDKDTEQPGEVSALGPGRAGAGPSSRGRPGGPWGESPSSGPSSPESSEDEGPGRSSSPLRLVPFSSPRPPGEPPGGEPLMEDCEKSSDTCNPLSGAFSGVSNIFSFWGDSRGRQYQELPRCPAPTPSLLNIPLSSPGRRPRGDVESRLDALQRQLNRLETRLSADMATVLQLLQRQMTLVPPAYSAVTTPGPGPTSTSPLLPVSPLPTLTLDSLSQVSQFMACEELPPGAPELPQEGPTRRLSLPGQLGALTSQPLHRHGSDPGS
row,SMILES,"hERG current change (%, negative = inhibition) at 10uM"
1,COc1ccc(CN2CCC(n3nccc3NC(=O)C3CC3)CC2)cc1O,-58.8%
2,CCCn1c(=N)c(S(=O)(=O)c2ccccc2)cc2c(=O)n3ccccc3nc21,-15.6%
3,Cc1cccc(N2CCN(C(=O)c3ccc(-n4cncn4)c([N+](=O)[O-])c3)CC2)c1C,-58.9%
4,Cc1ccc(-c2cc(=O)c3ccccc3[nH]2)cc1,13.6%
5,COc1ccc2c(CCNC(=O)c3ccco3)c[nH]c2c1,-1.53%
6,O=C(CCSc1ccc(Cl)cc1)N1CCN(c2ncccn2)CC1,-60.6%
7,COC(=O)C1=C(c2ccccc2)C[C@@H]2CC[C@H]1N2C(=O)NCCCOC(C)C,0.331%
8,O=C(Nc1cccc(-n2cnnn2)c1)c1ccc(Cl)cc1Cl,4.58%
9,Cc1cc2nnc(SCC(=O)Nc3cccc(S(=O)(=O)N4CCOCC4)c3)n2c2ccccc12,-14.4%
10,CC(NC(=O)C1C(=O)N(CCO)C2(C)CC1c1ccccc1O2)c1ccccc1 (centres unmarked),-14.4%
11,Cc1cc(C)c2nc(N(CCCN(C)C)C(=O)c3ccc(S(=O)(=O)N4CC(C)OC(C)C4)cc3)sc2c1.Cl (centres unmarked),-33.7%
12,COc1cc(OC)cc(C(=O)OCC(=O)NCc2ccco2)c1,2.94%
13,CC(O)C(=O)O.COc1ccc(CN(CC(O)COc2cccc3[nH]cc(C)c23)C(C)(C)C)cc1 (centres unmarked),-60.6%
14,CC1CCCC(C)N1CC(O)COc1ccc(Cl)cc1 (centres unmarked),-65%
15,COc1ccc(-n2c(COc3ccc(Cl)cc3)nnc2SCc2ccc(C#N)cc2)cc1,0.977%
16,COc1ccccc1CN1CCCCCC1.O=C(O)C(=O)O,11.5%
17,COc1cccc(-c2nc(CS(=O)(=O)CC(=O)Nc3cc(C)ccc3C)c(C)o2)c1,7.02%
18,CCOc1ccc(N2C(=O)CN=C2Nc2ccccc2Cl)cc1,-2.73%
19,COCCNC(=S)N/N=C(\C)CCc1ccc2c(c1)OCO2,-11.6%
20,CN(C)CCNc1nc(-c2ccccc2)c2c(c1C#N)CC(C)(C)OC2,-42.4%
21,CC(=O)c1c(C)nc(-c2ccc3c(c2)OCO3)n1O,0.643%
22,COc1ccc(N2CCN(C(C)C(=O)N3CC(C)OC(C)C3)CC2)cc1.O=C(O)C(=O)O (centres unmarked),18%

row,SMILES,"hERG current change (%, negative = inhibition) at 10uM"
1,CCOc1ccc(CNC(=O)c2ccc(Sc3ccc(C)cc3)c(NC(C)=O)c2)cc1OC,-21.5%
2,COc1ccc(C(=O)NCc2nnc(SCC(=O)Nc3nnc(C)s3)o2)cc1,14.5%
3,Cc1[nH]c(C)c(S(=O)(=O)N(C)Cc2ccccc2)c1C(=O)N1CCCC1,15.2%
4,CC12COC3(C(=O)Nc4ccc(F)cc4)CC1CCC32C (centres unmarked),-18%
5,COCCn1c(-c2cccs2)csc1=Nc1cccnc1,-15.3%
6,Cc1cccc(-c2cccc(NC(=O)C3CCCN(C(=O)c4ocnc4C)C3)c2)c1 (centres unmarked),-53%
7,CS(=O)(=O)N1CCN(c2ccccc2NC(=O)c2cc3ccccc3o2)CC1,7.78%
8,NCCCC[C@H]1NC(=O)[C@H](CCC(=O)O)NC(=O)c2cc([N+](=O)[O-])cc(I)c2OCC[C@@H](C(N)=O)NC1=O,26.6%
9,CC(C)NC(=O)/C(=C\c1cccc([N+](=O)[O-])c1)NC(=O)c1ccccc1,-18.1%
10,CCCCCCn1c(=O)c(C(=O)Nc2nnc(C)s2)c(O)c2ccccc21,-1.74%
11,COC(CNC(=O)CC1C(=O)N(Cc2ccccc2)C(C)c2nc3ccccc3n21)OC (centres unmarked),9.2%
12,CC1CCCN(CCCNC(=O)C2CCCN(c3ncnc4c3nc3n4CCCCC3)C2)C1 (centres unmarked),-4.72%
13,Cc1cc2cccc(C)c2nc1SCC(=O)NNC(=O)c1ccco1,3.66%
14,Cc1ccc(NCc2cccnc2)cc1,2.82%
15,Cl.N=c1n(CCO)c2ccccc2n1Cc1ccccc1,-25.1%
16,CC(C)COC(=O)N1CC(O)CC1C(=O)O (centres unmarked),25.3%
17,Cc1ccc(OCC(=O)Nc2ccc3c(c2)nc(CCN2CCOCC2)n3C)cc1,-51.3%
18,Cc1cc(S(=O)(=O)N2CCOCC2)ccc1NC(=O)c1ccc(F)cc1,1.32%
19,Cc1ccc(CN2C3=NC(=O)CN3c3ccccc32)cc1,-5.41%
20,NC(=O)C1CCN(CC(O)COc2ccc(-c3ccccc3)cc2)CC1 (centres unmarked),-34.4%
21,O=C(c1cn(-c2ccccc2)nc1-c1cccnc1)N1CCN(S(=O)(=O)c2cccc(F)c2)CC1,-13.6%
22,COc1ccc(CNC(=O)C(c2ccco2)N(Cc2ccccc2)C(=O)Cc2cccs2)cc1 (centres unmarked),18%
